High-throughput results: PubChem, National Center for Advancing Translational Sciences (NCATS)
Shown are actives, neighbours in structure and some others; about 10% of the full set was active somewhere.
12-hLO inh: inhibitors of human 12-lipoxygenase (ALOX12); AID 1452; Potency, µM (highest dose often 57.1 µM), hits mostly inhibitors; purified 12-hLO, xylenol orange hydroperoxide absorbance; actives 0.12% (n = 150,000); active = well fitted inhibition curve with a large enough effect; inconclusive = small, poorly fitted or top-dose-only effect; also: nearly all actives have a fitted effect of over 55% in size
Target sequence (P18054 whole entry, looked up): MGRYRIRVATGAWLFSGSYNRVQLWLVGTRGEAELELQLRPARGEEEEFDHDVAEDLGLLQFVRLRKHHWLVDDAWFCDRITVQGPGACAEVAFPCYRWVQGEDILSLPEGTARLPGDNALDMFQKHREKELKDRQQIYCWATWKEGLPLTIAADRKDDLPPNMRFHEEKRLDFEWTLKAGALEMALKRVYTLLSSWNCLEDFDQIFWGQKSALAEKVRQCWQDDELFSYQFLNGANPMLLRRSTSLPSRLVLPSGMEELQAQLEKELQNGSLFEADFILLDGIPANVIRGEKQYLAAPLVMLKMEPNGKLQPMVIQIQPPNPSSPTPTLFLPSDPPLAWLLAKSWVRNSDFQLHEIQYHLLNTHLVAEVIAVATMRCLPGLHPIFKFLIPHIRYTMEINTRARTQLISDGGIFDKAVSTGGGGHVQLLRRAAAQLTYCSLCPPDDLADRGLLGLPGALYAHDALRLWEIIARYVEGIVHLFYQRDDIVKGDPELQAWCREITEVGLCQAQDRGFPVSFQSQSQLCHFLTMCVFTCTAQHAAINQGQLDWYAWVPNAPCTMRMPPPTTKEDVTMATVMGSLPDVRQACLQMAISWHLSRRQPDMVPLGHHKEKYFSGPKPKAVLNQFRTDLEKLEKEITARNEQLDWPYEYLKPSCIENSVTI
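Purified human 12hLO (150 nM), preincubated 15 min with compound, then 40 uM arachidonic acid for 30 min, room temperature, Hepes pH 7.0 with 0.01% Triton X-100. Hydroperoxide detected by ferrous iron/xylenol orange; 573/405 nm absorbance ratio gives reaction progress.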
LMNA splice mod: modulators of lamin A splicing; HeLa LMNA splicing GFP/RFP minigene ratio, 48 h; Potency, µM (doses to about 46.1 µM), usual class: inhibitors; actives 0.01% (n = 200,000); active = well fitted inhibition curve with a large enough effect in the signal ratio, with a control signal flat, not every such curve was filed as active; inconclusive = small, poorly fitted or top-dose-only effect, or effect the other way, or a change in a side signal; the % refers to the signal ratio
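Read-out is the ratio of GFP to DsRed2 object intensity, acquired by 488 nm laser-scanning cytometry on HeLa lamin A-EGFP minigene reporter cells. Compound incubation 48 hrs at 37 °C in Opti-MEM with 2% FBS; DMSO 0.5% final.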
ALDH1A1 inh: inhibitors of human aldehyde dehydrogenase 1A1; P00352; Purified ALDH1A1, NADH fluorescence, propionaldehyde substrate; Potency, µM (top dose mostly 75.3 µM), usual class: inhibitors; actives 7.3% (n = 220,000)
HPGD inh: blocks human HPGD enzyme activity | P15428 | purified HPGD, NADH fluorescence kinetic, PGE2 substrate | Potency, µM, usual class: inhibitors | actives 4.3% (n = 150,000) | AID 894
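20 nM HPGD preincubated 15 min at room temperature with compound in 50 mM Tris-HCl pH 8, 0.01% Tween 20. Started with 1 mM NAD+ and 30 uM prostaglandin E2; NADH fluorescence (360/450 nm) read 5 times over 30-s intervals, last minus first.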
PNC assembly inh: blocks assembly of the perinucleolar compartment | PC3M PTB-GFP, PNC prevalence imaging, 16 h; stronger effect = lower value | activity change (PNC), negative = inhibition, % at 10 µM | actives 3.1% (n = 140,000) | AID 2417;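 active = readout at or below -70, meaning at least 70% loss of cells showing the perinucleolar compartment, a nuclear body marking cancer cells; inconclusive = readout between -30 and a set limit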
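PC3M cells stably expressing PTB-GFP, 750–1000 cells/well, treated 16 h at 37 °C with compound (23 nl of library stock), in duplicate. After paraformaldehyde fixation and Hoechst stain, imaged at 20x; PNC prevalence scored by image analysis.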
Each line names hits and unclear results; the compound was inactive in the other large screens; ! = a repeat was not active. Unless noted, calls follow the shape of the dose curve; as a rule, active = well fitted inhibition curve with a large enough effect (not every such curve was filed as active); inconclusive = small, poorly fitted or top-dose-only effect, or another doubt; inactive = no such curve, though single readings can be large or run the other way.

O=C(NC1CC1)c1nc2c(nnn2Cc2ccccc2Cl)c(=O)[nH]1	HPGD inh 16µM, PNC assembly inh inconclusive
COc1cc(/C=C2\SC(=Nc3ccccc3)N(CCc3c[nH]c4ccccc34)C2=O)ccc1OC(C)C(=O)O (stereo unspecified)	LMNA splice mod inconclusive, HPGD inh inconclusive, PNC assembly inh inconclusive
C[C@@H](C(=O)N[C@@H](CO)Cc1ccccc1)[C@H]1C[C@]1(C)[C@H](NC(=O)OCc1ccccc1)c1ccccc1	ALDH1A1 inh 7.1µM (no result: LMNA splice mod, PNC assembly inh)
CCOC(=O)N1CCN(C(=O)CCl)CC1	ALDH1A1 inh 0.56µM (no result: 12-hLO inh, LMNA splice mod, HPGD inh, PNC assembly inh)
Cc1ccc(/C=C/C(=O)N2CCN(S(=O)(=O)c3c(C)c(C)cc(C)c3C)CC2)o1	ALDH1A1 inh 14.1µM, HPGD inh 25.1µM
Cc1ccc(/C=C/C(=O)NCCCN2CCN(CCCNC(=O)/C=C/c3ccc(C)o3)CC2)o1	none
NCC1OC(OC2C(N)CC(N)[C@@H](O)[C@@H]2OC2O[C@H](CO)[C@@H](O[C@@H]3OC(CN)C(O)C(O)C3N)C2O)C(N)C(O)C1O (stereo partly specified)	none (no result: LMNA splice mod, PNC assembly inh)
CN(C)c1ccc(NC(=O)Cn2cc3c(n2)CCCC3)cc1	none
CCC(=O)OCC(=O)C1(OC(=O)CC)C(C)CC2C3C(Cl)CC4=CC(=O)C=C[C@@]4(C)C3C(O)C[C@@]21C (stereo partly specified)	ALDH1A1 inh inconclusive (no result: LMNA splice mod, PNC assembly inh)
COC1(OC)N=C(N)C2(C#N)C(c3cccc(Oc4ccccc4)c3)C12C#N (stereo unspecified)	ALDH1A1 inh 22µM
O=C(CCS(=O)(=O)c1cccc2nsnc12)N1CCN(Cc2ccc3c(c2)OCO3)CC1	ALDH1A1 inh inconclusive
COc1ccc(NC(=O)/C(Cl)=C(/Cl)S(=O)(=O)Cc2ccc(C)cc2)cn1	LMNA splice mod inconclusive, ALDH1A1 inh 2.51µM
Oc1ccc([C@@H]2CNCc3sccc32)cc1O	none (no result: LMNA splice mod, ALDH1A1 inh, HPGD inh, PNC assembly inh)
CCCOc1ccccc1-c1nc2n[nH]nc2c(=O)[nH]1	LMNA splice mod inconclusive, ALDH1A1 inh 20µM!, HPGD inh 8.91µM (no result: PNC assembly inh)
O=C(Nc1nccs1)C(=O)c1c[nH]c2ccccc12	none
O=C(CNc1cc(S(=O)(=O)N2CCCC2)ccc1OCC(F)(F)F)Nc1ccc(SC(F)F)cc1	LMNA splice mod inconclusive
Cn1c(=O)c2sccc2n2c(CCCC(=O)NCc3ccccc3)nnc12	none (no result: 12-hLO inh, ALDH1A1 inh, HPGD inh, PNC assembly inh)
Cc1ccc(CNS(=O)(=O)c2ccc3c(c2)OCCO3)cc1	LMNA splice mod inconclusive, PNC assembly inh -101.4
O=c1cc(-c2cccc(-c3ccc(C(F)(F)F)cc3)c2)c2cc3c(cc2o1)OCO3	ALDH1A1 inh inconclusive (no result: LMNA splice mod, PNC assembly inh)
CCOc1ccccc1NC(=O)CSc1nc2ccccc2c2nc(CCn3cncc3C)nn12	none (no result: 12-hLO inh, ALDH1A1 inh, HPGD inh, PNC assembly inh)
O=C1OC(c2ccc(F)cc2)=C/C1=C\c1ccc([N+](=O)[O-])o1	ALDH1A1 inh 20µM (no result: 12-hLO inh, LMNA splice mod, HPGD inh, PNC assembly inh)
COCCN=c1scc(-c2cccs2)n1/N=C/c1ccc(O)c(O)c1O	12-hLO inh inconclusive, LMNA splice mod inconclusive, ALDH1A1 inh 1.1µM, PNC assembly inh inconclusive (no result: HPGD inh)
COc1cc(-c2nc3cnccn3c2Nc2ccc(C)cc2)ccc1O	LMNA splice mod inconclusive, ALDH1A1 inh inconclusive, HPGD inh inconclusive
N#C/C(=C\c1ccc(-c2ccccc2[N+](=O)[O-])o1)C(=O)Nc1nc(-c2cccs2)cs1	LMNA splice mod inconclusive, ALDH1A1 inh 1.8µM
CCn1c(SCC(=O)N/N=C/C=C/c2ccco2)nc2ccccc21	ALDH1A1 inh 13µM
Cc1ccc(/C=c2\sc3nc(-c4cccs4)nn3c2=O)o1	ALDH1A1 inh inconclusive
O=C(O)Cn1c(O)c(C=Nc2ccccc2)sc1=S	12-hLO inh inconclusive, ALDH1A1 inh 28.2µM!, HPGD inh inconclusive
Oc1c(C=Nc2ccccc2)sc(=S)n1Cc1ccccc1	ALDH1A1 inh 1.41µM (no result: 12-hLO inh, HPGD inh, PNC assembly inh)
CCOC(=O)/C=c1\s/c(=C(\C#N)C(=O)OCC)n(-c2ccccc2)c1=O	none
NNC(=O)c1oc2ccccc2c1-n1cccc1	LMNA splice mod inconclusive, ALDH1A1 inh 2.2µM (no result: 12-hLO inh, HPGD inh, PNC assembly inh)
O=C(/C=C/Sc1ccccc1)c1ccccc1	LMNA splice mod inconclusive, ALDH1A1 inh 7.9µM, HPGD inh inconclusive, PNC assembly inh inconclusive
CC(C)C1C(C#N)=C(N)Oc2n[nH]c(-c3ccccc3)c21 (stereo unspecified)	none
CC(=O)c1c(C)n(-c2ccccc2)c2ccc(O)cc12	LMNA splice mod inconclusive, HPGD inh 5µM
O[C@@H](C1=C/C(=C\c2ccncc2)c2ccccc21)c1ccncc1	none (no result: LMNA splice mod, PNC assembly inh)
CC1(C)CC(NC(=O)C23CCC(C)(C(=O)C2=O)C3(C)C)CC(C)(C)N1 (stereo unspecified)	none (no result: 12-hLO inh, HPGD inh, PNC assembly inh)
CC(=O)N1CCN(c2ccc([N+](=O)[O-])c(-n3nc(C)cc3C)c2)CC1	none
O=S1(=O)N[C@H]2CC[C@@H]3NS(=O)(=O)N[C@H]4CC[C@H](N1)N4S(=O)(=O)N23	none (no result: LMNA splice mod, PNC assembly inh)
O=C(CCCn1c(=O)[nH]c2ccccc2c1=O)NC1CCCCCC1	ALDH1A1 inh inconclusive, HPGD inh inconclusive
Cc1cc(C)n(-c2nc3ccccc3nc2N2CCN(C(=O)c3ccccc3)CC2)n1	ALDH1A1 inh 13µM
O=C(c1ccccc1)c1ccc(N2CCOCC2)c(NC(=O)c2ccco2)c1	ALDH1A1 inh 32µM
